A selection: hits, their analogues and other compounds. The true share with any hit is near 10%.
JMJD2A Tudor: blocks the human JMJD2A Tudor domain; AlphaScreen JMJD2A-Tudor / H3K4me3 peptide binding; Potency, µM (titrated, usually from 114 µM), most hits filed as inhibitors; 4.4% of 390,000 active; further: nearly all actives have a fitted effect of over 50% in size
CtBP-E1A blk: inhibitors of CtBP/E1A interaction | AlphaScreen GST-E1A/His-CtBP binding, 1536-well; stronger effect = lower value | activity change, % (concentration not given with the values) | 0.49% of 340,000 active; in the data active means activity change below about -65%; inconclusive means mostly about -30% to -63%
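Steps: dispense buffer (Tris pH 8.0, NaCl 300 mM, TCEP 1 mM, BSA, Tween 20); add 5X protein mix (GST-E1A, His-CtBP, 125 nM each); pin 23 nL compound; 2 h at 37 °C, dark; add 5X beads (50 ug/mL); 1 h; read.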
HP1b binding inh: HP1-beta chromodomain-methylated histone interaction inhibition. 0.56% of 390,000 active. AID 540317. Potency, µM (series often up to 114 µM), hits mostly inhibitors. AlphaScreen HP1-beta / biotin-H3K9me3 peptide binding; further: nearly all actives have a fitted effect of over 70% in size
Target sequence (P83916 whole entry, looked up): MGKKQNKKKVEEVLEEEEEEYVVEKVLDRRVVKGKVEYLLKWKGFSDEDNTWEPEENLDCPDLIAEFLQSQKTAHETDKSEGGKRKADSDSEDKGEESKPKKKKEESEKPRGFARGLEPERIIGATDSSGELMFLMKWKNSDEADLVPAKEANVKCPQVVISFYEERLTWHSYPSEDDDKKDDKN
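HP1-beta protein (50 nM final) preincubated 30 min at room temperature with biotinylated H3(1-18)K9me3 peptide (50 nM) in PBS pH 7.4, 0.01% Tween-20, then compound added for 30 min. AlphaScreen streptavidin donor/nickel chelate acceptor beads (10 ug/mL final), 30 min dark, luminescence read.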
G9a inh: G9a (human) methyltransferase inhibition; Potency, µM (titrated, usually from 102 µM), most hits filed as inhibitors; G9a H3K9 monomethylation, AlphaScreen, 2 h; 8.8% of 350,000 active; further: nearly all actives have a fitted effect of over 75% in size
Target sequence (Q96KQ7 913-1193 limits assumed): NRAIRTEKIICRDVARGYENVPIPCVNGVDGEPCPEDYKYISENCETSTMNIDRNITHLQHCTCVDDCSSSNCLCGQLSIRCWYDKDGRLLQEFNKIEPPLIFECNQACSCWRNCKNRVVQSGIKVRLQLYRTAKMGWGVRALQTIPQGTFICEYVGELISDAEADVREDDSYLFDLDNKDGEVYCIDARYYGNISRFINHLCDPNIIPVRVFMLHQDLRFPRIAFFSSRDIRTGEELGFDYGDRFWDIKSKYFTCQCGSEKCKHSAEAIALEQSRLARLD
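Signal arises when biotinylated H3K9 peptide, once monomethylated, bridges streptavidin donor and antibody-captured acceptor beads. Enzyme at 20 nM was preincubated 15 min with test compounds; peptide 500 nM and SAM 20 uM then reacted for 2 h.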
Six1-Eya2 inh: inhibitors of human Six1/Eya2 interaction; Q15475+O00167; AlphaScreen GST-Six1/His-Eya2 binding, biochemical; stronger effect = lower value; activity change, % (test concentration not listed); 0.56% of 360,000 active; AID 651725; in the data active means activity change below about -65%; inconclusive means mostly about -30% to -63%
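Six1/Eya2 binding was read as AlphaScreen signal after compounds were pinned into GST-Six1 plus His-tagged Eya2 (5X stock 250/500 nM) in pH 8.0 Tris/NaCl/TCEP buffer, beads added, then incubated 1 h, 37 C, dark.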
BAZ2B inh: blocks human BAZ2B | 4.4% of 360,000 active | Q9UIF8 | AlphaScreen BAZ2B-H3K14Ac peptide displacement | Potency, µM (highest dose often 114 µM), most hits filed as inhibitors | AID 504333; further: nearly all actives have a fitted effect of over 60% in size
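Complex of BAZ2B and biotin-H3K14Ac (50 nM apiece) forms over 30 min at RT, then faces library compounds up to 110 uM for another 30 min; AlphaScreen beads added, 20 min dark incubation, luminescence read.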
Large screens that a line does not name were inactive; ! = not confirmed by another sample. Unless noted, the call rests on the fitted dose curve; in most records, active means well fitted inhibition curve with a large enough effect; inconclusive means small, poorly fitted or top-dose-only effect; inactive means no such curve, though single readings can be large or run the other way.

COC(=O)c1sccc1S(=O)(=O)N(CC(=O)NCc1ccccc1)c1ccc(C)c(C)c1	none (no result: CtBP-E1A blk, Six1-Eya2 inh)
COc1ccc(-c2nc(N3CCN(S(=O)(=O)c4ccc(F)cc4)CC3)c3ccccc3n2)cc1	none (no result: CtBP-E1A blk, G9a inh, Six1-Eya2 inh, BAZ2B inh)
CN(C)c1ccc(/C=C(\NC(=O)c2ccccc2)C(=O)NCCN2CCOCC2)cc1	G9a inh 70.8µM
CN(CC(=O)Nc1ccccc1Cl)C(=O)Cn1cc(C(F)(F)F)ccc1=O	none
C/C(=N\NC(=O)c1cccc(O)c1)c1ccc(NC(=O)Cc2ccccc2)cc1	none
CCOC(=O)C1=C2NC(=O)c3ccccc3N2C(=O)C1	JMJD2A Tudor inconclusive, HP1b binding inh inconclusive, G9a inh 7.9µM
O=C(/C=C/c1ccc(Br)cc1)NC(=S)N1CCOCC1	G9a inh 71µM
O=C(CSc1n[nH]c(-c2ccco2)n1)N1c2ccccc2Sc2ccccc21	G9a inh 50µM, BAZ2B inh 56µM
CCc1ccc(C(=O)NNc2ccc(S(N)(=O)=O)cc2)cc1	G9a inh 22µM
Cc1cc2n(n1)C(c1ccc(N(C)C)cc1)Nc1ccccc1-2 (stereo unspecified)	JMJD2A Tudor 45µM
Nc1ccc(C(=O)Nc2ccccc2C(=O)O)cc1	CtBP-E1A blk inconclusive, G9a inh 40µM
CNC(=O)OCc1ncn(-c2ccccc2)c1COC(=O)NC	none (no result: JMJD2A Tudor, HP1b binding inh, G9a inh, BAZ2B inh)
CN1C=CC(=CC=C2C=CC(=O)C=C2)C=C1	none (no result: CtBP-E1A blk)
COC(=O)[C@@]12C[C@@H](CC(=O)NCC3CCCCC3)C(=O)N(Cc3ccc4c(c3)OCO4)C1=CCC(C)(C)C2	none (no result: JMJD2A Tudor, HP1b binding inh, G9a inh, BAZ2B inh)
COc1cccc(NC(=O)C2Cc3ccccc3CN2C(=O)c2ccco2)c1 (stereo unspecified)	G9a inh 35.5µM
N#CC1=C(S)N(c2ccccc2)C(c2cccs2)NC1=O (stereo unspecified)	G9a inh inconclusive
O=C(O)c1cccc(-c2ccc(/C=N/Nc3nn[nH]n3)o2)c1	JMJD2A Tudor 56µM, G9a inh 45µM, Six1-Eya2 inh inconclusive, BAZ2B inh 56µM
COCCCN1C(=O)/C(=C/c2ccc(CNS(=O)(=O)c3ccccc3)o2)C(C(=O)OC)=C1C	JMJD2A Tudor 56µM, G9a inh 28µM
O=C(NCCN1CCOCC1)c1cc(S(=O)(=O)Nc2ccccc2F)c(Cl)cc1Cl	G9a inh 50µM
Cc1cnc(NC(=O)Cc2ccc(Br)cc2)s1	none
COc1cc2c(cc1OC)CN(C(=S)Nc1ccc(Cl)cc1)CC2	none
COC(=O)c1[nH]c2ccc(F)cc2c1NC(=O)CCN1CCN(Cc2ccc3c(c2)OCO3)CC1	none
CC(C)C[C@@H]1NC(=O)[C@H](Cc2ccc(O)cc2)NC(=O)[C@H](CCC(N)=O)NC(=O)c2cc([N+](=O)[O-])cc(I)c2NCC[C@@H](C(N)=O)NC1=O	G9a inh 7.1µM, BAZ2B inh 50µM (no result: JMJD2A Tudor, CtBP-E1A blk, HP1b binding inh, Six1-Eya2 inh)
COc1ccc(-c2nc(CNC(=O)Nc3ccccc3)c(C)o2)cc1	none (no result: CtBP-E1A blk, Six1-Eya2 inh)
COc1ccc(S(=O)(=O)N2CCc3ccccc32)cc1[N+](=O)[O-]	G9a inh inconclusive
CCC(C)NCCCCOc1ccc(C)cc1[N+](=O)[O-] (stereo unspecified)	JMJD2A Tudor 3.55µM, HP1b binding inh inconclusive, BAZ2B inh 44.7µM
CC(=O)c1[nH]c(C)c(C(=O)NCc2ccc(Cl)cc2)c1C	none (no result: CtBP-E1A blk, Six1-Eya2 inh)
Cc1c(Cl)c(C(=O)NNC(=S)NCc2ccco2)nn1C	G9a inh inconclusive
CCc1noc(C)c1C(=O)Nc1nc2ccc(S(C)(=O)=O)cc2s1	G9a inh 50µM
C=CCNCCCCOc1ccc(C)cc1[N+](=O)[O-]	JMJD2A Tudor 7.94µM, HP1b binding inh 17.8µM, G9a inh 12.6µM, BAZ2B inh 56.2µM
Cc1cc2c(s1)c1cnn(Cc3c(Cl)ccc(C)c3F)c(=O)c1n2C	none (no result: CtBP-E1A blk, HP1b binding inh, G9a inh, Six1-Eya2 inh, BAZ2B inh)
O=C(CCCN1C(=O)/C(=C/c2ccc(F)cc2)SC1=S)NCCCn1ccnc1	JMJD2A Tudor inconclusive, HP1b binding inh inconclusive, G9a inh inconclusive, BAZ2B inh 22µM
COc1ccc(OC)c(C2c3c(-c4ccc(Br)cc4)n[nH]c3C(=O)N2c2ccc(Cl)cc2)c1 (stereo unspecified)	JMJD2A Tudor inconclusive, G9a inh inconclusive (no result: CtBP-E1A blk, Six1-Eya2 inh, BAZ2B inh)
CC(=NO)c1ccc2c(c1)C(=NO)c1ccccc1-2	none (no result: G9a inh, BAZ2B inh)
CCOP(=O)(O)c1ccccc1OCCOc1ccccc1P(=O)(O)OCC	G9a inh 45µM, BAZ2B inh inconclusive
COc1ccc(N2CCCn3c2nc2c3c(=O)n(CCCc3ccccc3)c(=O)n2C)cc1	G9a inh 10µM, BAZ2B inh inconclusive (no result: JMJD2A Tudor, CtBP-E1A blk, HP1b binding inh, Six1-Eya2 inh)
O=C(O)c1cc(N/N=C/c2ccc(N3CCOCC3)s2)ccc1Cl	JMJD2A Tudor 45µM, HP1b binding inh inconclusive, G9a inh 2.2µM, Six1-Eya2 inh inconclusive, BAZ2B inh 50µM
O=S(=O)(NN=C1CCCCCCC1)c1ccccc1	none (no result: JMJD2A Tudor, HP1b binding inh, G9a inh, BAZ2B inh)
COc1cccc(/C=N/N2C(=O)NC3(CCCCC3)C2=O)c1O	G9a inh 16µM
Cc1ccc(-c2nc(S(=O)(=O)c3ccc(C)cc3)c(N3CCCCC3)o2)cc1	G9a inh 15.8µM, BAZ2B inh inconclusive (no result: CtBP-E1A blk, Six1-Eya2 inh)
O=[N+]([O-])c1ccccc1S(=O)(=O)N1CCN(Cc2ccccc2)CC1	JMJD2A Tudor inconclusive, G9a inh 79.4µM, BAZ2B inh inconclusive (no result: CtBP-E1A blk)
COCCCNCCOc1ccc(C)cc1[N+](=O)[O-]	JMJD2A Tudor 1µM, HP1b binding inh inconclusive, G9a inh 14.1µM, BAZ2B inh inconclusive
COc1ccc(N2C(N)=C(C#N)C(c3cccnc3)C3=C2CC(C)(C)CC3=O)cc1 (stereo unspecified)	G9a inh 11µM
Cc1ccnc(NS(=O)(=O)c2ccc(NC(=O)c3cc(=O)c4ccccc4o3)cc2)n1	none
COCCn1c(C)cc(C(=O)CSc2nc(C)c(C)c(C)n2)c1C	JMJD2A Tudor inconclusive, G9a inh 28µM, BAZ2B inh inconclusive
NC1=NC(=Nc2cccc(S(N)(=O)=O)c2)c2ccccc21	none (no result: CtBP-E1A blk)
CCOCCCNC(=O)N1CCN(S(=O)(=O)c2ccc3c(ccn3C)c2)CC1	none (no result: CtBP-E1A blk, Six1-Eya2 inh)
Cc1c(CN(C)C)c2c(n1Cc1ccccc1)C(=O)c1ccc(Br)cc1-2	JMJD2A Tudor 40µM, CtBP-E1A blk inconclusive, HP1b binding inh inconclusive, G9a inh 18µM, Six1-Eya2 inh -65, BAZ2B inh 22µM
Cc1[nH]c(=O)[nH]c1C(=O)CCCCC(=O)OCC(=O)Nc1ccccn1	JMJD2A Tudor 0.79µM, G9a inh 1.6µM, BAZ2B inh 0.89µM
COc1ccc(OCCOCCOc2ccc(C)cc2[N+](=O)[O-])cc1	none
COc1ccc(/C=C(\NC(=O)/C=C/c2ccco2)C(=O)NCCc2nc3ccccc3[nH]2)cc1	JMJD2A Tudor inconclusive, HP1b binding inh inconclusive, G9a inh inconclusive, BAZ2B inh 50.1µM
Cc1ccnn1C(C)C(=O)O (stereo unspecified)	G9a inh 50µM
Cc1nc2sc3c(O)cc(=O)[nH]c3c2c(C)c1C	G9a inh 50µM
